In PubChem BioAssay AID651640 (Broad Institute, 2012) one finds CPE inhibition data, which are given here for 66 compounds.

Molecules are shown by their SMILES. Where “and” joins values, the source holds several entries; their conditions need not be identical. Equal entries are not always repeated. Hit rate of the full screen: of about 350,000 compounds, about 6,000 (1.7%) were called active. Not shown: some 5% with an inconclusive outcome. No stated cut-off is given here; in the data, active means CPE inhibition above about 20% (passing the limit was not always enough); inconclusive means no clear call, values can overlap the other calls; tested in BHK-21 cells. The sample as a whole holds a higher share of actives than the screen did. Some structures have more than one record in an assay (separate samples or runs), and their calls can disagree.

The assay in a line: protection of cells from dengue 2 killing – plate reader, single concentration, primary screen (AID 651640).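 Further: 0% = median of neutral control wells and 100% = median of positive control wells.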 To be noted: DENV2-infected cells, cytopathic effect rescue, at 9.99 µM, stronger effect = higher value.
For the compound `COC(=O)[C@]12CCCCC=C1N(Cc1ccc3c(c1)OCO3)C(=O)[C@H](CC(=O)N1CCOCC1)C2`, the CPE inhibition was 8.62% (inactive).
The same measure for `CN(C)c1ccc2c(c1)[C@H]1C[C@H](CC(=O)O)O[C@H](CO)[C@H]1O2`: 0.102% (inactive); for `COc1ccc2c3c([nH]c2c1)[C@H](CO)N(Cc1ccccc1Cl)CC31CN(C(=O)C2CC2)C1`: 53.5% (active).
To `COc1ccc(NC(=O)N(C)C[C@H]2OCCCC[C@@H](C)Oc3ccc(NC(=O)c4ccncc4)cc3C(=O)N([C@@H](C)CO)C[C@H]2C)cc1` belongs 4.05% (inactive).
The same measure for `CCCC(=O)Nc1ccc2c(c1)C(=O)N(C)C[C@@H](OC)[C@H](C)CN(C(C)=O)[C@H](C)CO2`: 4.44% (inactive); for `Cc1ccc(S(=O)(=O)Nc2ccc3c(c2)C(=O)N([C@@H](C)CO)C[C@H](C)[C@@H](CN(C)Cc2ccc4c(c2)OCO4)O3)cc1`: 21.2% (active).
For the compound `CCc1ccc2c(c1)NC(=O)C2(C)Cc1ccc(OC(F)(F)F)cc1` (stereo unspecified), the CPE inhibition is 48.3% (active).
Turning to `CCS(=O)(=O)N1CC2(CN(Cc3ccccc3)[C@@H](CO)c3c2c2ccc(OC)cc2n3C)C1`, the CPE inhibition is 6.33% (inactive).
The same measure for `CN(C)CC(=O)N1[C@H](C(=O)NC2CCC2)[C@@H](CO)[C@@H]2Cn3c(ccc(-c4ccc(F)cc4)c3=O)[C@@H]21`: 2.93% (inactive); for `C[C@@H](NC(=O)C[C@H]1CC[C@H]2[C@@H](COC[C@@H](O)CN2C(=O)Nc2ccccc2)O1)c1ccccc1`: -9.46% (inactive).
To `O=C(C1CCC1)N1C[C@@H]2N[C@H](C1)C2c1ccc(-c2cncnc2)cc1` (stereo partly specified) belongs 10.6% (inactive).
In the case of `O=C(NCc1ccccc1)[C@H]1CCCN1C(=O)[C@H]1CCCN1C(=O)c1cc(F)cc(F)c1`, the CPE inhibition was -4.56% (inactive).
The same measure for `C[C@H]1CCCCO[C@H](CN(C)Cc2ccccc2)[C@@H](C)CN([C@@H](C)CO)C(=O)c2cc(NC(=O)c3ccccc3)ccc2O1`: 48.2% (active); for `COc1cc(F)c(C2=CC(=O)CC(C)(C)C2)cc1F`: 26.9% (active).
To `O=C(C[C@H]1CC[C@@H]2[C@H](COC[C@@H](O)CN2C(=O)Nc2cccc(F)c2)O1)NCc1ccccc1F` belongs 0.633% (inactive); to `Cc1noc(C)c1NC(=O)Nc1cccc2c1O[C@H](CN(C)S(C)(=O)=O)[C@H](C)CN([C@H](C)CO)C2=O`, 6.73% (inactive); to `CCc1nc2c(OCc3cccc(OC)c3)cccn2c1N(C)C(=O)C(C)C`, 3.81% (inactive).
With `CCN(Cc1ccccc1)C(=O)CN1C(=S)NC(C)(C)CC1C` (stereo unspecified), the CPE inhibition is 65.7% (active).
For the compound `CCCCc1nc2cc(C(=O)N3CCCCC3CCO)ccc2o1` (stereo unspecified), the CPE inhibition was 6.93% (inactive).
To `CO[C@H]1CN(C)C(=O)c2ccc(NC(=O)c3nc4ccccc4s3)cc2OC[C@@H](C)N(Cc2cncnc2)C[C@H]1C` belongs -2.74% (inactive); to `O=C(C[C@@H]1CC[C@H]2[C@@H](COC[C@@H](O)CN2C(=O)c2ccc3c(c2)OCO3)O1)NC1Cc2ccccc2C1`, 35.1% (active); to `Cc1ccc(S(=O)(=O)N2C[C@@H](C)[C@]3(C2)[C@H](O)[C@H](OC(=O)NCc2ccccc2)C[C@H]2C(=O)N(c4ccccc4)C(=O)[C@H]23)cc1`, 31.2% (active).
For `COc1ccc(Cn2cc(CN3CCS(=O)(=O)N(Cc4ccc(-c5cccc(Cl)c5)cc4)C(C)C3=O)nn2)cc1` (stereo unspecified), the CPE inhibition is 3.05% (inactive).
To `COc1ccc(S(=O)(=O)N(C)C[C@H]2Oc3ccc(NC(=O)CCC(F)(F)F)cc3CC(=O)N([C@H](C)CO)C[C@@H]2C)cc1` belongs 15.8% (inactive); to `CN(C)CC(=O)N1CCCCN2[C@@H](CO)[C@H](c3ccc(-c4cccnc4)cc3)[C@@H]2C1`, 33.3% (active); to `C[C@H]1CN([C@@H](C)CO)C(=O)c2cc(NC(=O)C3CC3)ccc2O[C@@H]1CN(C)S(=O)(=O)c1cn(C)cn1`, -4.92% (inactive).
The same measure for `C[C@@H]1CN([C@H](C)CO)C(=O)c2cc(NC(=O)NC3CCCCC3)ccc2O[C@H]1CN(C)S(C)(=O)=O`: 2.68% (inactive); for `O=C(CN1CCc2cc3c(cc2C1)OCCCO3)Nc1ccccc1`: 28.1% (active).
The same measure for `CN1c2ccc(-c3cccc(F)c3)cc2[C@@H]2[C@@H](CCN2C(=O)Nc2ccccc2F)[C@@H]1CO`: -9.74% (inactive); for `CCOC(=O)/C=C/c1ccccc1O`: -9.35% (inactive); for `Cc1cccn2c(CN(C)C3CCCc4ccccc43)c(C(=O)N3CCOCC3)nc12` (stereo unspecified): -1.26% (inactive).
Regarding `C[C@@H]1CN([C@H](C)CO)C(=O)c2cccc(NS(=O)(=O)c3ccc(F)cc3)c2O[C@@H]1CN(C)C(=O)Nc1ccc(F)cc1`, the CPE inhibition is 10.9% (inactive).
The same measure for `COC(=O)C1=C(C)N(Cc2cccc(C(F)(F)F)c2)C(=NCc2ccccc2)NC1c1ccccc1C(F)(F)F` (stereo unspecified): -6.35% (inactive).
To `C[C@H](CO)N1C[C@H](C)[C@H](CN(C)S(C)(=O)=O)Oc2ncc(C3=CCCC3)cc2C1=O` belongs 32.1% (active); to `CCCCN1CC(C)(C)[C@H](CC(=O)Nc2ccc(Br)cc2)C1=O`, 6.43% (inactive); to `Cc1noc(C)c1S(=O)(=O)Nc1ccc2c(c1)CC(=O)N([C@@H](C)CO)C[C@H](C)[C@H](CN(C)C(=O)Nc1ccccc1)O2`, -4.97% (inactive).
Take `C[C@@H]1CN([C@@H](C)CO)C(=O)c2cc(NC(=O)Nc3cccc4ccccc34)ccc2O[C@@H]1CN(C)Cc1ccc(-c2ccccc2)cc1`: the CPE inhibition is 6.66% (inactive).
With `C[C@@H]1CCCCO[C@@H](CN(C)S(C)(=O)=O)[C@H](C)CN([C@@H](C)CO)C(=O)c2cc(NC(=O)Nc3ccc4c(c3)OCO4)ccc2O1`, the CPE inhibition was 12.2% (inactive).
Regarding `C[C@@H]1CN([C@H](C)CO)C(=O)Cc2cc(NC(=O)Nc3ccc(C(F)(F)F)cc3)ccc2O[C@H]1CN(C)Cc1ccc(-c2ccccc2)cc1`, the CPE inhibition was -23% (inactive).
On to `COc1ccccc1CN1[C@@H]2CNC[C@H]1C2c1ccc(-c2cccc(C#N)c2)cc1` (stereo partly specified), for which the CPE inhibition is 9% (inactive) and 53.2% (active).
The same measure for `CO[C@@H]1CN(C)C(=O)c2cc(NS(=O)(=O)c3cn(C)cn3)ccc2OC[C@@H](C)N(CCC(F)(F)F)C[C@H]1C`: -9.32% (inactive).
To `CC(=O)c1ccc(S(=O)(=O)NCC2CCN(C(=O)C(=O)c3cccs3)CC2)cc1` belongs -2.02% (inactive); to `COc1cccc(S(=O)(=O)N[C@H]2C=C[C@H](CC(=O)NCc3ccc(Cl)cc3)O[C@@H]2CO)c1`, 23.8% (active).
To `C[C@@H](NC(=O)C[C@@H]1C[C@@H]2c3cc(NC(=O)c4cccnc4)ccc3O[C@@H]2[C@H](CO)O1)c1ccccc1` belongs -1.39% (inactive).
On to `O=C(C[C@H]1CC[C@@H]2[C@H](COC[C@H](O)CN2C(=O)c2ccc3c(c2)OCO3)O1)NC1CCC1`, for which the CPE inhibition is 2.16% (inactive).
To `C[C@@H]1CCCCO[C@@H](CN(C)C(=O)Cc2ccccc2)[C@H](C)CN([C@H](C)CO)C(=O)c2cc(NC(=O)Cc3ccccc3)ccc2O1` belongs 13.3% (inactive); to `CC(C)CC#Cc1ccc2c(c1)O[C@H](CN(C)C(=O)CC1CC1)[C@@H](C)CN([C@@H](C)CO)S2(=O)=O`, 0.266% (inactive); to `C[C@@H]1CCCCO[C@@H](CN(C)S(=O)(=O)c2ccc(F)cc2)[C@@H](C)CN([C@@H](C)CO)C(=O)c2cc(NS(=O)(=O)c3cccs3)ccc2O1`, 12.7% (inactive).
In the case of `Clc1cccc2c1C1CC2CCN1Cc1ccccc1` (stereo unspecified), the CPE inhibition is -7.07% (inactive).
As to `O=C(C[C@@H]1CC[C@H](NC(=O)Cc2ccccn2)[C@H](CO)O1)NCCc1ccncc1`, the CPE inhibition was 1.65% (inactive).
The same measure for `Cc1ccccc1S(=O)(=O)N1CC(=O)N2[C@H](CO)[C@H](c3ccc(C#CC4CC4)cc3)[C@@H]2C1`: 5.14% (inactive); for `CC1(C)S[C@@H]2[C@H](NC(=O)COc3ccccc3)C(=O)N2C1C(=O)OCc1ccccc1` (stereo partly specified): 9.26% (inactive); for `COc1ccc(-c2ccc3c(c2)[C@H]2[C@H](CCN2C(=O)c2ccc4c(c2)OCO4)[C@@H](CO)N3)cc1`: -26.6% (inactive).
Take `CO[C@@H]1CN(C)C(=O)c2cc(NC(=O)c3ccccc3)ccc2OC[C@@H](C)N(C(C)=O)C[C@@H]1C`: the CPE inhibition was -5.72% (inactive).
To `O=C(C[C@H]1CC[C@H]2[C@@H](COC[C@@H](O)CN2C(=O)c2ccc3c(c2)OCO3)O1)NC1Cc2ccccc2C1` belongs 32.6% (active); to `C[C@H](CO)N1C[C@H](C)[C@H](CN(C)Cc2ccc(-c3ccccc3)cc2)Oc2ccc(NS(=O)(=O)c3ccccc3)cc2C1=O`, 0.672% (inactive).
The same measure for `C/C=C/c1ccc2c(c1)O[C@@H](CN(C)S(=O)(=O)c1ccc(F)cc1)[C@@H](C)CN([C@H](C)CO)S2(=O)=O`: 1.09% (inactive); for `CN1C(=O)c2cc(NS(=O)(=O)c3ccccc3F)ccc2OC[C@@H]2O[C@@H](CC(=O)NC3Cc4ccccc4C3)CC[C@@H]21`: 11.5% (inactive); for `CSc1ccc(Oc2cccc3c2S(=O)(=O)N([C@H](C)c2ccccc2)C[C@@H](COCc2ccccc2)O3)cc1C`: 12% (inactive).
`CCCC#Cc1cnc2c(c1)C(=O)N([C@H](C)CO)C[C@@H](C)[C@@H](CN(C)C(=O)Nc1ccccc1F)O2`: the CPE inhibition is -4.21% (inactive).
`CCCCCCNC(=O)O[C@]12C[C@@H](C(=O)OC)[C@@H](C(=O)OC)C[C@@]1(O)CN(S(=O)(=O)c1ccc(C)cc1)C2`: the CPE inhibition is -1.36% (inactive).
The same measure for `CCNC(=O)C[C@H]1CC[C@@H]2[C@H](COc3ccc(NC(=O)Nc4cccc(Cl)c4)cc3C(=O)N2C)O1`: 3% (inactive); for `C[C@H](CO)N1C[C@H](C)[C@@H](CN(C)C(=O)Nc2ccnc(N3CCOCC3)c2)OCc2ccccc2-c2c(n(C)c3ccccc23)C1=O`: -11.2% (inactive).
To `N#Cc1cccc(-c2ccc([C@H]3[C@@H](CO)N[C@@H]3CNC(=O)C3CCC3)cc2)c1` belongs -1.99% (inactive); to `CCCCN(C)CCCNC(=O)c1cc(-c2cccs2)nc2ccccc12`, 41.4% (active).
The same measure for `O=C(C[C@@H]1C[C@@H]2c3cc(NC(=O)CC4CC4)ccc3O[C@@H]2[C@@H](CO)O1)NCCN1CCCCC1`: 1.09% (inactive).
